Source: PubChem BioAssay (NCI)
About 83,000 compounds went through this panel and 20% of them were active in at least one assay; those are over-represented in the sample as a whole.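 Growth was measured after 48 h exposure to one concentration of compound in 96-well plates. Values under 10 count as active.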 Unmarked numbers belong to inactive results. Active and inactive are the calls of the source.

test system: SK-MEL-5 melanoma; test: NCI-60 one-dose screen, 48 h (100 = growth as untreated, 0 = no growth, -100 = all killed); details: 10 µM unless noted

Question: `CC(C)(C)N1CCC1CN` (stereo unspecified) was tested. Which growth did it give?
Answer: 136%

Question: With `Cc1nn(-c2ccc(F)cc2)c2ncnc(Nc3ccc(NC(=O)Nc4ccc(Cl)c(C(F)(F)F)c4)cc3)c12` as the molecule, how does the growth read?
Answer: 61.1%

Question: How did the growth turn out when `O=C(N/N=C/c1ccccc1O)c1ccccc1Nc1ccnc(C(F)(F)F)c1` was run?
Answer: -64.5% (active)

Question: How did the growth turn out when `CC(=O)O[C@H]1[C@@H]2OC(=O)C(CSc3ccccc3)[C@@H]2C[C@H]2O[C@]2(C)CC/C=C(\C)CCC[C@@H]1C` (stereo partly specified) was run?
Answer: 47%

Question: With `O=C1CC[C@H](c2ccc(O)c3c2C(=O)[C@@H]2O[C@@H]2C3=O)c2cccc(O)c21` as the molecule, how does the growth read?
Answer: 92.6%

Question: For `COc1ccc(S(=O)(=O)N2CC3(COC3)C2)cc1NC(=O)c1[nH]c(C)c2c1CCCCC2=O`, which growth is on record?
Answer: 46.5%

Question: `Cc1ccc(OC(=O)c2ccc(Cl)cc2)cc1` was tested. Which growth did it give?
Answer: 103%

Question: With `O=C(CCCCC(=O)N/N=C\c1ccccc1O)N/N=C\c1ccccc1O` as the molecule, how does the growth read?
Answer: -14.9% (active)

Question: For `O=C1C=CC(=O)N1c1ccc2c(c1)Cc1cc(F)ccc1-2`, which growth is on record?
Answer: 98.1%

Question: `FC(F)(F)c1nc2c(NCc3ccc(-c4ccccc4)cc3)cccc2[nH]1` was tested. Which growth did it give?
Answer: 88.4%

Question: How did the growth turn out when `Brc1ccc(-c2csc(Nc3ccccn3)n2)cc1` was run?
Answer: 75.5%

Question: With `COc1ccc(C2CC(c3ccc(Cl)cc3)=NN2/C=C2\SC(=S)N(NC(=O)Cc3ccccc3Nc3c(Cl)cccc3Cl)C2=O)cc1` (stereo unspecified) as the molecule, how does the growth read?
Answer: 81.9%

Question: For `O=C(N(c1ccccc1)c1ccccc1)n1ccc2nc(Cl)nc(Cl)c21`, which growth is on record?
Answer: 64.9%

Question: With `NC(=O)c1cc(Cl)ccc1NC(=O)/C=C/c1ccccc1` as the molecule, how does the growth read?
Answer: 5.23% (active)

Question: Which growth does the source give for `Cn1ncc2c(=O)nc3c(-c4ccccc4)n[nH]n3c21` here?
Answer: 110%

Question: Which growth does the source give for `Cc1nn(-c2ccc(F)cc2)c2ncnc(Oc3ccc(NC(=O)Nc4ccc(Cl)c(C(F)(F)F)c4)cc3)c12` here?
Answer: 99.1%
